Assay results published in PubChem BioAssay AID1159580 (chemical genetic matrix, 2015).
About 2,000 (36%) of roughly 5,500 compounds were called active. Another 18% or so got no clear call; they are omitted. No stated cut-off is given here; in the data, active means normalized growth mostly below about 0.91 (no sharp cut-off); inconclusive means no clear call, values can overlap the other calls; inactive means mostly above about 0.92. This is one part of the list.

Experiment: chemical genetic growth profiling, strain panel (AID 1159580);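 further: tested at 20 µM; growth read once vehicle control cultures reached saturation at 30 °C; 1 = growth at the plate median or of vehicle wells; lower values mean less growth of the strain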
Details: growth OD

Measured: normalized growth

Nc1ccc(S(=O)(=O)Nc2cnc3ccccc3n2)cc1
inactive: S. cerevisiae deletion strains, locus YJR075W, strain HOC1, hits give low values 0.982 | S. cerevisiae deletion strains, locus YKL009W, strain mrt4, hits give low values 0.971 | S. cerevisiae deletion strains, locus YKL068W, hits give low values 0.985 | S. cerevisiae deletion strains, locus YKL085W, strain MDH1 (second series), hits give low values 0.98 | S. cerevisiae deletion strains, locus YKL085W, strain MDH1, hits give low values 0.98 | S. cerevisiae deletion strains, locus YKL160W, strain elf1, hits give low values 1.01 | S. cerevisiae deletion strains, locus YKL190W, strain CNB1, hits give low values 0.976 | S. cerevisiae deletion strains, locus YKR001C, strain vps1, hits give low values 0.969 | S. cerevisiae deletion strains, locus YKR026C, strain gcn3, hits give low values 1.02 | S. cerevisiae deletion strains, locus YKR091W, strain srl3, hits give low values 1.01 | S. cerevisiae deletion strains, locus YLL001W, strain dnm1, hits give low values 1.02 | S. cerevisiae deletion strains, locus YLL026W, hits give low values 1.01 | S. cerevisiae deletion strains, locus YLL041C, strain sdh2, hits give low values 1 | S. cerevisiae deletion strains, locus YLR027C, strain aat2, hits give low values 1.01 | S. cerevisiae deletion strains, locus YLR039C, strain RIC1, hits give low values 0.959 | S. cerevisiae deletion strains, locus YLR058C, strain SHM2, hits give low values 0.971 | S. cerevisiae deletion strains, locus YLR102C, strain apc9, hits give low values 0.992 | S. cerevisiae deletion strains, locus YLR113W, strain HOG1, hits give low values 0.967 | S. cerevisiae deletion strains, locus YLR221C, strain rsa3, hits give low values 0.995 | S. cerevisiae deletion strains, locus YLR258W, strain gsy2, hits give low values 1.01 | S. cerevisiae deletion strains, locus YLR262C, strain YPT6 (second series), hits give low values 1.02 | S. cerevisiae deletion strains, locus YLR262C, strain YPT6, hits give low values 0.964 | S. cerevisiae deletion strains, locus YLR268W, strain sec22, hits give low values 0.904 | S. cerevisiae deletion strains, locus YLR320W, strain mms22, hits give low values 1.01 | S. cerevisiae deletion strains, locus YLR330W, strain CHS5, hits give low values 0.995 | S. cerevisiae deletion strains, locus YLR342W, strain FKS1 (second series), hits give low values 1.02 | S. cerevisiae deletion strains, locus YLR342W, strain FKS1, hits give low values 1.01 | S. cerevisiae deletion strains, locus YLR357W, strain rsc2, hits give low values 0.995 | S. cerevisiae deletion strains, locus YLR370C, strain arc18, hits give low values 1.03 | S. cerevisiae deletion strains, locus YLR371W, strain rom2, hits give low values 0.984 | S. cerevisiae deletion strains, locus YLR384C, strain iki3, hits give low values 1.01 | S. cerevisiae deletion strains, locus YLR418C, strain cdc73, hits give low values 0.979 | S. cerevisiae deletion strains, locus YML016C, strain PPZ1, hits give low values 0.996 | S. cerevisiae deletion strains, locus YML032C, strain rad52, hits give low values 0.979 | S. cerevisiae deletion strains, locus YML120C, strain ndi1, hits give low values 1.02 | S. cerevisiae deletion strains, locus YML124C, strain tub3, hits give low values 0.978 | S. cerevisiae deletion strains, locus YMR058W, strain fet3, hits give low values 1.02 | S. cerevisiae deletion strains, locus YMR078C, strain ctf18, hits give low values 0.974 | S. cerevisiae deletion strains, locus YMR125W, strain sto1, hits give low values 1.03 | S. cerevisiae deletion strains, locus YMR129W, hits give low values 1.02 | S. cerevisiae deletion strains, locus YMR205C, strain PFK2, hits give low values 1.02 | S. cerevisiae deletion strains, locus YMR223W, strain ubp8, hits give low values 1 | S. cerevisiae deletion strains, locus YMR231W, strain pep5, hits give low values 1.01 | S. cerevisiae deletion strains, locus YMR263W, strain SAP30, hits give low values 0.978 | S. cerevisiae deletion strains, locus YMR307W, strain GAS1, hits give low values 1.1 | S. cerevisiae deletion strains, locus YNL067W, strain RPL9B, hits give low values 0.977 | S. cerevisiae deletion strains, locus YNL071W, strain lat1, hits give low values 1.02 | S. cerevisiae deletion strains, locus YNL153C, strain GIM3, hits give low values 0.962 | S. cerevisiae deletion strains, locus YNL183C, strain NPR1, hits give low values 0.921 | S. cerevisiae deletion strains, locus YNL209W, strain ssb2, hits give low values 1.02 | S. cerevisiae deletion strains, locus YNL233W, strain BNI4, hits give low values 0.984 | S. cerevisiae deletion strains, locus YNL248C, strain rpa49, hits give low values 1.02 | S. cerevisiae deletion strains, locus YNL250W, strain rad50, hits give low values 0.98 | S. cerevisiae deletion strains, locus YNL271C, strain bni1, hits give low values 0.985 | S. cerevisiae deletion strains, locus YNL298W, strain CLA4, hits give low values 0.988 | S. cerevisiae deletion strains, locus YNL307C, strain MCK1, hits give low values 0.983 | S. cerevisiae deletion strains, locus YNL322C, strain KRE1 (second series), hits give low values 0.997 | S. cerevisiae deletion strains, locus YNL322C, strain KRE1, hits give low values 0.992 | S. cerevisiae deletion strains, locus YNR049C, strain mso1, hits give low values 1.01 | S. cerevisiae deletion strains, locus YNR052C, strain pop2, hits give low values 0.987 | S. cerevisiae deletion strains, locus YOL006C, strain TOP1, hits give low values 0.997 | S. cerevisiae deletion strains, locus YOL012C, strain htz1 1.64 | S. cerevisiae deletion strains, locus YOL147C, strain pex11, hits give low values 0.988 | S. cerevisiae deletion strains, locus YOR001W, strain rrp6, hits give low values 1.02 | S. cerevisiae deletion strains, locus YOR061W, strain CKA2, hits give low values 0.961 | S. cerevisiae deletion strains, locus YOR069W, strain VPS5, hits give low values 0.995 | S. cerevisiae deletion strains, locus YOR070C, strain gyp1, hits give low values 1.01 | S. cerevisiae deletion strains, locus YOR080W, strain dia2, hits give low values 1.02 | S. cerevisiae deletion strains, locus YOR083W, strain WHI5, hits give low values 0.99 | S. cerevisiae deletion strains, locus YOR106W, strain vam3, hits give low values 1.03 | S. cerevisiae deletion strains, locus YOR136W, strain idh2, hits give low values 0.98 | S. cerevisiae deletion strains, locus YOR144C, strain elg1, hits give low values 0.977 | S. cerevisiae deletion strains, locus YOR184W, strain ser1, hits give low values 0.98 | S. cerevisiae deletion strains, locus YOR231W, strain MKK1, hits give low values 0.975 | S. cerevisiae deletion strains, locus YOR265W, strain rbl2, hits give low values 1.01 | S. cerevisiae deletion strains, locus YOR270C, strain vph1, hits give low values 1.02 | S. cerevisiae deletion strains, locus YOR290C, strain snf2, hits give low values 0.998 | S. cerevisiae deletion strains, locus YOR316C, strain cot1, hits give low values 0.969 | S. cerevisiae deletion strains, locus YPL051W, strain arl3, hits give low values 1 | S. cerevisiae deletion strains, locus YPL055C, strain LGE1, hits give low values 0.94 | S. cerevisiae deletion strains, locus YPL078C, strain atp4, hits give low values 1.02 | S. cerevisiae deletion strains, locus YPL106C, strain sse1, hits give low values 1.03 | S. cerevisiae deletion strains, locus YPL240C, strain hsp82, hits give low values 1.02 | S. cerevisiae deletion strains, locus YPL256C, strain CLN2, hits give low values 0.96 | S. cerevisiae deletion strains, locus YPR119W, strain clb2, hits give low values 0.986 | S. cerevisiae deletion strains, locus YPR141C, strain kar3, hits give low values 0.972 | S. cerevisiae deletion strains, locus YPR163C, strain tif3, hits give low values 0.989 | S. cerevisiae deletion strains, locus YPR167C, strain met16, hits give low values 0.987 | S. cerevisiae deletion strains, strain wtn01, hits give low values 0.991 | S. cerevisiae strains, strain wild type, hits give low values 0.986
